Compound activity (PubChem BioAssay)
Shown are actives, neighbours in structure and some others; about 10% of the full set was active somewhere.
GPT2 inhibitor = inhibitors of human GPT2 alanine aminotransferase; 0.25% of 100,000 active; Potency, µM (highest dose often 57.7 µM), inactives show at the top dose activity change, negative = inhibition, most hits filed as inhibitors; Recombinant GPT2, coupled pyruvate oxidase/HRP Amplex Red fluorescence; further: nearly all actives have a fitted effect of over 60% in size
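Fluorescence read-out: pyruvate from GPT2 turnover coupled to pyruvate oxidase, HRP and Amplex Red (0.2mM ThPP, 0.2U/mL PO and HRP, 50uM Amplex final). Substrates 250uM a-KG, 2mM L-alanine; enzyme 10ng/uL; 30 min RT.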
3T3 cytotox = NIH 3T3 cell cytotoxicity; NIH 3T3 viability, CellTiter-Glo ATP luminescence, 48-72 h; Potency, µM (titrated, usually from 96.7 µM), inactives show top-dose activity change, negative = cytotoxicity, actives largely listed as inhibitors; 4.3% of 94,000 active; AID 1345082; further: nearly all actives have a fitted effect of over 55% in size
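Luminescent ATP readout (CellTiter-Glo, 10 min RT) after 48 or 72 hr compound exposure of NIH 3T3 cells seeded at 400 cells/well in 1536-well format; quantitative HTS.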
HEK cytotox = kills HEK 293 cells; HEK 293 viability, ATP luminescence (CellTiter-Glo), 48-72 h; Potency, µM (doses to about 115 µM), for the others: at the top dose activity change, negative = cytotoxicity, actives largely listed as inhibitors; 6.6% of 94,000 active; AID 1345083; further: nearly all actives have a fitted effect of over 60% in size
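CellTiter-Glo luminescence (cellular ATP) was read after 48 or 72 hr of compound exposure at 37 degree Celsius. Cells were HEK 293 plated at 250 cells/well.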
FLuc inh = inhibitors of firefly (Photinus pyralis) luciferase. 2.5% of 76,000 active. purified P. pyralis luciferase, luminescence, biochemical. Potency, µM (doses to about 115 µM), actives largely listed as inhibitors; further: nearly all actives have a fitted effect of over 65% in size
Target sequence (P08659 whole entry, looked up): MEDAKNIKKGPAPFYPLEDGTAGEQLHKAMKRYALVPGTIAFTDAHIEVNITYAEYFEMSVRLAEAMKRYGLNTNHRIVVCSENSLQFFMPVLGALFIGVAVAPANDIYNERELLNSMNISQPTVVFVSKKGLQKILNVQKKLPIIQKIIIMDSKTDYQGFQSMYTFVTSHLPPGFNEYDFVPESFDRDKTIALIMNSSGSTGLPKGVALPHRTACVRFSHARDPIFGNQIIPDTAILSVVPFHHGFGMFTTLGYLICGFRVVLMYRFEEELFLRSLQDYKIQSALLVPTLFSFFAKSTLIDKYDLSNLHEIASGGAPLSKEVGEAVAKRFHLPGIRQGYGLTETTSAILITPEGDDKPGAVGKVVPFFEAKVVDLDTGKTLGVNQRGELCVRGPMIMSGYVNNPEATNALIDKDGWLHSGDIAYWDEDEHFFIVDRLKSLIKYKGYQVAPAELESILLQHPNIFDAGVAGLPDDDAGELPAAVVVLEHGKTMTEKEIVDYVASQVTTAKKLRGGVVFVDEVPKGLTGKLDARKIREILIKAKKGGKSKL
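Cell-free enzyme assay, 10nM P. pyralis luciferase, luciferin and ATP each at 10uM. Inhibition profiled over a 6-point titration, read as luminescence.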
hNpr1 antagonist = blocks ANP-stimulated signaling of human Npr1 receptor. 1.6% of 76,000 active. Potency, µM (doses to about 46.3 µM), for the others: top-dose activity change, negative = inhibition, most hits filed as inhibitors. P16066. HEK293 hNpr1 GloSensor cGMP, ANP-stimulated luminescence; calls by dose curve; further: nearly all actives have a fitted effect of over 60% in size
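Compound pre-incubated 30 min at room temperature on GloSensor-loaded HEK293 cells stably carrying hNpr1 and the pGS-40F cGMP biosensor. Stimulation uses hNppA at 0.1 nM final; luminescence is taken at baseline and 20 min post-agonist.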
Numbers without * were called inactive; i = inactive; ? = inconclusive; . = not tested or not shown; [ ] = another dose, or the depositor's remark. Unless noted, the call rests on the fitted dose curve; in most records, active means well fitted curve in the direction sought with a large enough effect; inconclusive means small, poorly fitted or top-dose-only effect, or another doubt; inactive means no such curve, though single readings can be large; an effect the other way counts as inactive or inconclusive. On the % scale 0 is the no-effect control and ±100 the full control effect; potency means the concentration at half of the fitted maximal effect.

SMILES | GPT2 inhibitor | 3T3 cytotox | HEK cytotox | FLuc inh | hNpr1 antagonist
COc1ccc(C(=O)N2CCC3(CC2)CC(Cc2nc(-c4ccccc4)no2)CCO3)cc1 (configuration not stated) | i | ? | 12.6µM* | ? | 7.08µM*
Cc1cccc(N2CCN(C(=O)CCc3conc3-c3ccccc3)CC2)c1C | -13.7% | ? | 44.7µM* | i | -5.5%
CNC(=O)C1CCCN(Cc2cccc(-c3cccs3)c2)C1 (configuration not stated) | . | -28.8%[138 µM] | 100µM* | . | .
CCOC(=O)C[C@@H]1C[C@@H](C(C)C)[C@H](CNC(=O)c2ccc(F)cc2)C=C1C | 1.3%[88.5 µM] | ? | 35.5µM* | i | ?
O=C(Nc1ccncn1)[C@@H]1C[C@@H](c2cccc(C(F)(F)F)c2)N(CC2CCOCC2)C1 | -5.7%[88.5 µM] | ? | 79.4µM* | i | -6.7%[70.6 µM]
CCN1CCN(CC(=O)NCc2ccc3[nH]c(-c4ccc(F)cc4)c(C)c3c2)CC1 | -6.5% | 22.4µM* | 17.8µM* | ? | 0.0%
COc1ccc(-c2cc(N3CCC(NC(=O)c4cccc(C#N)c4)C3)n[nH]2)cc1 (configuration not stated) | ? | ? | 35.5µM* | i | -10.5%
Cc1nc(NCCc2nccc(-c3ccccc3)n2)cc(C2CC(O)C2)n1 (configuration not stated) | 2.6% | ? | ? | i | -16.7%
Oc1ccc(C(O)CNCCCCCCNCC(O)c2ccc(O)c(O)c2)cc1O (configuration not stated) | -20.3% | . | . | . | .
CC(=O)N1CCN(C(=O)C2CCCN2C(=O)c2cccc(-c3ccccn3)c2)CC1 (configuration not stated) | i | -6.2% | -4.5% | . | .
COc1ccc(CNC(=O)C[C@@H]2C[C@@H](C(C)C)[C@H](CNC(=O)c3ccc(C#N)cc3)C=C2C)cc1 | -1.1% | ? | ? | i | -9.5%
COCc1ccc2c(c1)c(OC(C)(C)C(=O)NC1CCC(O)CC1)nn2CCC(C)C (configuration not stated) | i | 12.6µM* | ? | i | -4.5%[70.6 µM]
COc1ccc(Cl)cc1C(=O)N1CCC(Oc2nccnc2N(C)C)C1 (configuration not stated) | i | i | ? | ? | 3.0%
COc1ccc(CN2C[C@H]3CN(Cc4ccc(S(C)(=O)=O)cc4)CCN3C2=O)cc1 | -1.2%[88.5 µM] | -23.3%[138 µM] | ? | i | ?
COc1ccccc1-c1nc(N2CCOCC2)cc2c1CN(Cc1cnn(C)c1)C2=O | -8.3%[88.5 µM] | 25.1µM* | -11.9%[172 µM] | i | 2.3%[70.6 µM]
COCc1cn([C@H]2CO[C@H]3[C@@H]2OC[C@H]3OC(=O)Nc2cccc(C(F)(F)F)c2)nn1 | -16.5%[88.5 µM] | ? | 79.4µM* | i | -11.7%[70.6 µM]
O=c1n(-c2ccc(Cl)cc2)nc2n1CCN(Cc1ccccc1)C2 | -11.1% | 8.91µM* | ? | . | .
COc1ccccc1-c1ccnc(N[C@H]2CO[C@H]3[C@@H]2OC[C@@H]3NS(=O)(=O)c2ccc(NC(C)=O)cc2)n1 | -34.6% | ? | ? | i | ?
Cc1cc2nc3n(c(=O)c2n1CC(=O)Nc1ccccc1C(C)C)CCCCC3 | i | -4.0% | -14.7% | i | -13.1%
CCCCn1c(=O)c(C(=O)N2CCN(C(=O)NC(C)C)CC2)nc2cccnc21 | i | -28.2% | -3.2% | . | .
CCCCn1c(=O)c(C(=O)NCCCc2ccccc2)nc2cccnc21 | -21.8% | ? | ? | . | .
Cc1ccccc1CC1(CO)CCCN(c2ccc(-c3nccn3C)nn2)C1 (configuration not stated) | 2.4% | ? | 31.6µM* | i | ?
Cc1ccccc1C1(O)CCN(C(=O)c2ccc(C#CC(C)(C)O)o2)C1 (configuration not stated) | i | 35.5µM* | ? | i | -11.1%
CC(=O)N[C@@H]1C=C(C(=O)NCCC(N)=O)C[C@@H](O)[C@@H]1O | i | -8.1%[174 µM] | -11.9%[230 µM] | i | 6.0%[70.6 µM]
Cc1ccncc1-c1c(C)nn2c1N(Cc1cccc(OC(F)(F)F)c1)CCC2 | -10.8%[88.5 µM] | ? | 31.6µM* | i | ?
SMILES | GPT2 inhibitor | 3T3 cytotox | HEK cytotox | FLuc inh | hNpr1 antagonist
O=C(C1CCCC1)N1CC2(CCN(Cc3ccc(Cl)cc3)C2)Cc2ccccc21 (configuration not stated) | -2.9% | 39.8µM* | ? | . | .
COc1cccc(C(=O)N2CCC(N3C(=O)c4c(c(C)nn4-c4ccccc4)C3C3CC3)C2)c1 (configuration not stated) | . | ? | 35.5µM* | . | .
CN(Cc1ccccc1)Cc1nc2c(n1Cc1ccccc1)C(=O)N(CC1CC1)CCN2 | 4.3%[88.5 µM] | ? | ? | i | -1.2%[70.6 µM]
O=C1NCc2ccccc2CC12CCN(Cc1ccc(Cl)s1)CC2 | 4.6% | ? | ? | . | .
Cc1ccc(-c2[nH]ncc2CN2C[C@@H](CO)[C@H](NC(=O)C3CC3)C2)cc1 | -0.9% | i | 5.0% | i | 2.2%
O=C(CCc1nc(-c2ccccc2)no1)NC1CCCN(CCCc2ccccc2)C1 (configuration not stated) | i | ? | 44.7µM* | i | -9.3%
COC(=O)N1CCC(C(=O)N2CCCC(c3nc4ccncc4[nH]3)C2)CC1 (configuration not stated) | -2.2% | 0.5% | 1.8% | . | .
Cc1cccc(-c2nc3cc(C(=O)NCc4ccc(Cl)cc4)ccc3o2)n1 | i | -19.2% | ? | . | .
O=C(c1cc2n(n1)CC(c1ccc(Cl)cc1)OC2)N1CCN(c2ccccc2Cl)CC1 (configuration not stated) | -0.7% | ? | 28.2µM* | i | -25.0%
Cn1ccnc1C(=O)N1CCC(N2C(=O)C3(CCCCC3)C2c2ccccc2)CC1 (configuration not stated) | -3.9% | -6.3% | -5.2% | . | .
O=C(O)c1ccc(CN2CC[C@@H](c3ccc4ccccc4c3)[C@H](O)C2)cc1 | i | i | 0.0% | i | -0.2%
O=C(NCc1ccccc1F)c1nc2sccn2c1-c1cccnc1 | ? | ? | i | . | .
O=C1[C@@H]2C[C@@H](CN2Cc2ccc(F)cc2)Oc2ccccc2N1CC1CC1 | -21.6%[88.5 µM] | ? | ? | i | -5.0%[70.6 µM]
Cc1nnc2ccc(N3CCCC(NC(=O)c4cccc(Cl)c4)C3)nn12 (configuration not stated) | . | ? | 79.4µM* | . | .
Cc1ccc(-c2ncc(C(=O)Nc3cccc(Br)c3)c(-c3ccncc3)n2)cc1 | ? | ? | 25.1µM* | i | -11.6%
Cc1cc(C(=O)NC2CC(C)(C)Cc3nc(C(C)(C)C)ncc32)n[nH]1 (configuration not stated) | 0.8% | -19.8% | -27.0% | i | 2.7%
CC(C)(O)CN1CCC(=O)N(Cc2ccccc2)CCc2ccccc21 | i | -7.9%[46.1 µM] | ? | . | .
CC(C)C[C@@H]1N[C@H](C(=O)NCc2cccnc2)Cc2c[nH]c3cccc1c23 | i | ? | 25.1µM* | i | -1.1%[70.6 µM]
CC(C)c1cc(C(=O)N2CCn3nc(C(=O)Nc4ccccc4)cc3C2)n[nH]1 | -0.8% | ? | ? | ? | 12.6µM*
CC(=O)NC1CCN(c2nccc(Nc3ccc(C)cc3)n2)CC1 | i | ? | ? | . | .
